Several values for one entry are separate records, joined by “and”; a condition that tells them apart may be missing. Equal entries are not always repeated. Activity calls are given as the source filed them. Where a call stands in place of a potency, no number is given. Unless noted, calls follow the shape of the dose curve; as a rule, active = well fitted curve in the direction sought with a large enough effect in the repeat runs; inconclusive = weak or mixed curves; inactive = no such curve, though single readings can be large; an effect the other way counts as inactive or inconclusive.
How the values were obtained:
[1] = qHTS assay for small molecule agonists of the p53 signaling pathway (AID 651631; calls by dose curve; also: nearly all actives have a fitted effect of over 15% in size; also: potency is read from the fitted curve at half-maximal effect)
Summary of the method: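 Quantitative high-throughput format: 4,000 p53RE-bla HCT-116 cells/well, 5 h pre-incubation, 16 h compound exposure at 37 °C, 2 h room-temperature substrate step, fluorescence intensity measured.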

[2] = qHTS assay for small molecules that induce genotoxicity in human embryonic kidney cells expressing luciferase-tagged ATAD5 (AID 651632); also: nearly all actives have a fitted effect of over 15% in size; also: potency is read from the fitted curve at half-maximal effect
Summary of the method: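 Cells were seeded at 2,000 per well, dosed with compound, and incubated 16 hr at 37C in 5% CO2. Luciferase activity was then quantified after a 30 min room-temperature incubation with Amplite.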

[3] = qHTS assay for small molecule agonists of the p53 signaling pathway - cell viability (AID 651633; calls by dose curve; also: nearly all actives have a fitted effect of over 30% in size; also: potency is read from the fitted curve at half-maximal effect)
Summary of the method: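 Viability counter-read: CellTiter-Glo luminescence (30 min, room temperature) in the same p53RE-bla plates. These plates had been exposed to compounds for 16 h at 37 C.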

[4] = qHTS assay for small molecules that induce genotoxicity in human embryonic kidney cells expressing luciferase-tagged ATAD5 - cell viability (AID 651634; calls by dose curve; also: nearly all actives have a fitted effect of over 25% in size)
Summary of the method: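 Cells (HEK293T, luciferase-tagged ATAD5) are seeded at 2,000 per well, dosed with compound or DMSO vehicle, and incubated 15.5 hr at 37C and 5% CO2. CellTiter-Fluor is added for 30 min before fluorescence is measured.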

[5] = qHTS assay for small molecule disruptors of the mitochondrial membrane potential - cell viability (AID 720634; calls by dose curve;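 also: human HepG2 liver cancer cells; series mostly up to about 83 µM; nearly all actives have a fitted effect of over 20% in size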)
Summary of the method: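 Cytotoxicity was measured by ATP quantitation in HepG2 wells that had first been treated with compound for 1 hr and stained with m-MPI dye; CellTiter-Glo incubation was 30 min at room temperature.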

[6] = qHTS assay for small molecule disruptors of the mitochondrial membrane potential (AID 720635)
Summary of the method: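 Mitochondrial membrane potential tracked with Mito-MPS dye, red aggregates (ex 540/em 590 nm) against green monomers (ex 490/em 535 nm). Compound treatment 1 hr at 37C, dye 30 min in HepG2.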

[7] = qHTS assay to test for compound auto fluorescence at 590 nm (red) in HepG2 cells (AID 720674)
Summary of the method: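 Red autofluorescence (Ex/Em 540/590 nm, Rose Bengal sodium equivalents) was measured in HepG2 cells, 2,000 per well in MEM plus 10% FBS, plated overnight at 37 C. Readings were taken 1 hr after adding 23 nL compound or DMSO, at 37 C and 5% CO2.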

[8] = qHTS assay to test for compound auto fluorescence at 535 nm (green) in HepG2 cells (AID 720675)
[9] = qHTS assay to test for compound auto fluorescence at 460 nm (blue) in HEK293 cells (AID 720678); also: potency is read from the fitted curve at half-maximal effect
Summary of the method: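 Auto fluorescence in the blue band was quantified as triamterene equivalency. HEK293 cells were seeded at 2,000/well, dosed after a 4-5 hr attachment, and kept overnight at 37C before the 405/460 nm reading.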

[10] = qHTS assay to test for compound auto fluorescence at 590 nm (red) in HEK293 cells (AID 720679)
Summary of the method: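 Autofluorescence equivalency to Rose Bengal sodium, 540/590nm, in HEK293 cells exposed overnight to 23 nL compound per well.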

[11] = qHTS assay to test for compound auto fluorescence at 535 nm (green) in HEK293 cells (AID 720680)
[12] = qHTS assay to test for compound auto fluorescence at 460 nm (blue) in HEK293 cell free culture (AID 720681); also: potency is read from the fitted curve at half-maximal effect
Summary of the method: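 Blue fluorescence (Ex 405/Em 460 nm, triamterene-equivalent) was read immediately after pin transfer of compound or DMSO into medium (DMEM, 10% FBS) without cells.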

[13] = qHTS assay to test for compound auto fluorescence at 535 nm (green) in HEK293 cell free culture (AID 720682)
Summary of the method: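 Measurement is a direct plate read of green fluorescence (485 nm in, 535 nm out) after compound addition to serum-supplemented DMEM lacking cells, with fluorescein used to express intensities.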

[14] = qHTS assay to test for compound auto fluorescence at 590 nm (red) in HEK293 cell free culture (AID 720683)
Summary of the method: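 Red-channel autofluorescence of compounds in culture medium (DMEM, 10% FBS), no cells, measured at 540/590 nm. Rose Bengal sodium is the reference fluorophore for equivalence.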

[15] = qHTS assay to test for compound auto fluorescence at 590 nm (red) in HepG2 cell free culture (AID 720684)
Summary of the method: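 No cells present: MEM + 10% FBS only. Compound pinned in, red label read (540/590 nm). Activity = fluorescence equivalent to Rose Bengal sodium.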

[16] = qHTS assay to test for compound auto fluorescence at 460 nm (blue) in HepG2 cell free culture (AID 720685); also: potency is read from the fitted curve at half-maximal effect
Summary of the method: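 Cell-free plates of MEM plus 10% FBS received 23 nL compound or DMSO vehicle; blue-channel (405/460 nm) intensity scored against triamterene as reference fluorophore.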

[17] = qHTS assay to test for compound auto fluorescence at 535 nm (green) in HepG2 cell free culture (AID 720686)
[18] = qHTS assay to test for compound auto fluorescence at 460 nm (blue) in HepG2 cells (AID 720687); also: potency is read from the fitted curve at half-maximal effect
Summary of the method: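 Blue-channel autofluorescence (Ex/Em 405/460 nm, triamterene-equivalent) was measured after 1 hr compound exposure at 37 C, 5% CO2. Cells were HepG2, plated overnight at 37 C in MEM plus 10% FBS.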

[19] = molecular target: Glucocorticoid receptor (Homo sapiens) (UniProt P04150); test: qHTS assay to identify small molecule agonists of the glucocorticoid receptor (GR) signaling pathway (AID 720691; active = well fitted activation curve with a large enough effect in the signal ratio in the repeat runs, not every such curve was filed as active; inconclusive = weak or mixed curves, or effect the other way; inactive = no such curve, though single readings can be large or run the other way; the % refers to the signal ratio; also: potency is read from the fitted curve at half-maximal effect)
Sequence of Glucocorticoid receptor (Homo sapiens) (P04150 whole entry, looked up): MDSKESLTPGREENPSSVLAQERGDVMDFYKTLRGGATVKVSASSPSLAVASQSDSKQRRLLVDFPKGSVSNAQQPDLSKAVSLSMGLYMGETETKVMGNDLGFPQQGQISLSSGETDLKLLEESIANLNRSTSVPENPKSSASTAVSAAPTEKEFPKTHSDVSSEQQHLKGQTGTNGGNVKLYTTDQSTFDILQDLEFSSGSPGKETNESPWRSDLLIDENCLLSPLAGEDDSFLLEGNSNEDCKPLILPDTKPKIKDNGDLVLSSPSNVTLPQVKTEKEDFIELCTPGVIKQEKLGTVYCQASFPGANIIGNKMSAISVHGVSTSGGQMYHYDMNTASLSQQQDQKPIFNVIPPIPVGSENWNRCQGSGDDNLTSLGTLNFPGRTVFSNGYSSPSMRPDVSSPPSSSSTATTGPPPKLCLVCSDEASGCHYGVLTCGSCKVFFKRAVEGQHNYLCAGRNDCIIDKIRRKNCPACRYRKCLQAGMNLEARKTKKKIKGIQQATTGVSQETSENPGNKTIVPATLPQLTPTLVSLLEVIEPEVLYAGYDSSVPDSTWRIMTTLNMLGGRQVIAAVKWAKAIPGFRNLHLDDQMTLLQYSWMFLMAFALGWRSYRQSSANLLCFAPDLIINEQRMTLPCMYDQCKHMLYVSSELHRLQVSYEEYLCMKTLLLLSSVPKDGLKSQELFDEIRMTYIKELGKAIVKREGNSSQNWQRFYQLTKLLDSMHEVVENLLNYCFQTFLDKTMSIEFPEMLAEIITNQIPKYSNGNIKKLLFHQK
Summary of the method: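 Steps: seed GR-bla HeLa cells, incubate 4 h at 37 C/5% CO2; pin-transfer DMSO-dissolved compounds; incubate 18 h at 37 C; add LiveBLAzer B/G FRET substrate; after 2 h at room temperature, measure fluorescence.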

[20] = molecular target: Glucocorticoid receptor (Homo sapiens) (UniProt P04150); test: qHTS assay to identify small molecule antagonists of the glucocorticoid receptor (GR) signaling pathway (AID 720692; active = well fitted inhibition curve with a large enough effect in the signal ratio in the repeat runs, not every such curve was filed as active; inconclusive = weak or mixed curves, or effect the other way; inactive = no such curve, though single readings can be large or run the other way; the % refers to the signal ratio)
Summary of the method: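 Antagonism was scored as loss of dexamethasone-driven (5 nM final) reporter signal in HeLa cells bearing a glucocorticoid response element–beta-lactamase construct, after 18 h compound exposure at 37 C and 2 h FRET substrate loading.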
Tags tell the direction and shape of the fitted curve or compound fluorescence and quenching.

SMILES | Potency [1] | Potency [2] | Potency [3] | Potency [4] | Potency [5] | Potency [6] | Potency [7] | Potency [8] | Potency [9] | Potency [10] | Potency [11] | Potency [12] | Potency [13] | Potency [14] | Potency [15] | Potency [16] | Potency [17] | Potency [18] | Potency [19] | Potency [20]
O=c1[nH]cc(F)c(=O)[nH]1 | 4.22 µM (active) and 3.57 µM (active) and 1.57 µM (active) | 7.5 µM (active) and 10.1 µM (active) | 1.06 µM (active) and 991 nM (active) | inactive | inactive | inactive | inactive | inactive | inactive | inactive | inactive | inactive | inactive | inactive | inactive | inactive | inactive | inactive | inactive | inactive
Cc1ncc([N+](=O)[O-])n1CCO | inactive | inactive | inactive | inactive | inactive | inactive | inactive | inactive | inactive | inactive | inactive | inactive | – | inactive | inactive | inactive | inactive | inactive | – | –
Cc1ncc([N+](=O)[O-])n1C | inactive | inactive | inactive | inactive | inactive | – | inactive | inactive | inactive | inactive | inactive | inactive | inactive | inactive | inactive | inactive | inactive | inactive | inactive | inactive
CC1(C)O[C@@H]2C[C@H]3[C@@H]4CCC5=CC(=O)C=C[C@]5(C)[C@@]4(F)[C@@H](O)C[C@]3(C)[C@]2(C(=O)CO)O1 | inactive | inactive | inactive | inactive | inactive | – | inactive | inactive | inactive | inactive | inactive | inactive | – | inactive | inactive | inactive | inactive | inactive | 3 nM [inconclusive] (active) and 349 nM [inconclusive] (active) and 1.4 nM (active) | –
Cc1cc(=O)oc2cc(O)ccc12 | 61.1 µM (active) and 48.6 µM (active) | inactive | inactive | inactive | inactive | – | inactive | inactive | 11.2 µM [fluorescent] (active) and 39.8 µM [fluorescent] (active) and 35.5 µM [fluorescent] (active) | inactive | inactive | 10 µM (active) and 39.8 µM (active) and 35.5 µM (active) | inactive | inactive | inactive | 10 µM [fluorescent] (active) and 39.8 µM [fluorescent] (active) | inactive | 10 µM [fluorescent] (active) and 39.8 µM [fluorescent] (active) | – | –
CCCCC1(COC(=O)CCC(=O)O)C(=O)N(c2ccccc2)N(c2ccccc2)C1=O | inactive | inactive | inactive | inactive | inactive | – | inactive | inactive | inactive | inactive | inactive | inactive | inactive | inactive | inactive | inactive | inactive | inactive | – | –
CCc1nc(N)nc(N)c1-c1ccc(Cl)cc1 | 8.41 µM (active) | inactive | 10.6 µM (active) and 12.4 µM (active) | inactive | inactive | inactive | inactive | inactive | inactive | inactive | inactive | inactive | – | inactive | inactive | inactive | inactive | inactive | inactive | inactive

Reference: PubChem BioAssay (Tox21)
